bovine MsrA act: bovine MsrA enzyme activators, primary screen, biochemical, absorbance, HTS; activation, % at 10.6 µM; Methionine sulfoxide reductase A (Bos taurus); purified bovine MsrA, absorbance read-out; actives 0.3% (n = 360,000); in the data active = activation above about 7.5%;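 note: 0% = vehicle and 100% = reference activator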
rCAG binder: binders of r(CAG) RNA repeats, primary screen, biochemical, fluorescence; r(CAG) RNA repeat, TO-PRO-1 dye displacement fluorescence; inhibition, % at 3 µM; actives 1.3% (n = 370,000);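 active = inhibition above the plate cutoff, the mean of all test compounds on that plate plus 3 SD, cut at about 35% in these data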;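 note: 0% = DMSO alone and 100% = 100 µM mitoxantrone as full dye displacement; higher means more dye released from RNA so lower well fluorescence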
MsrA inh: bovine MsrA enzyme inhibitors, primary screen, biochemical, absorbance, HTS. purified bovine MsrA, absorbance read-out. inhibition, % at 15.5 µM. actives 0.75% (n = 360,000); in the data active = inhibition above about 4.5%;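 note: 0% = vehicle wells with enzyme and 100% = reference inhibitor wells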
NadD inh: inhibitors of S. aureus NadD, primary screen, biochemical, colorimetric, uHTS | actives 0.78% (n = 360,000) | purified NadD enzyme, colorimetric absorbance read-out | Nicotinate-nucleotide adenylyltransferase NadD (Staphylococcus aureus N315) | inhibition, % at 20 µM; in the data active = inhibition above about 26%
rCAG binder conf: small molecules binding CAG repeat RNA – biochemical, fluorescence, confirmation; shares compounds with rCAG binder; r(CAG) RNA repeat, TO-PRO-1 dye displacement fluorescence; inhibition, % at 3 µM; actives 70% (n = 4,300);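 active = inhibition above a per-plate cutoff, the mean inhibition of sample wells plus 3 SD, cut at about 35% in these data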;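 note: loss of TO-PRO-1 fluorescence as compound displaces dye from 1x1 AA loop RNA; 0% = DMSO only wells and 100% = 100 µM mitoxantrone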
dCAG dye counter: displacement of TO-PRO-1 from CAG DNA duplex, counter-screen for rCAG RNA repeat binder project, biochemical, fluorescence, TO-PRO-1 dye, d(CAG) DNA oligo | shares compounds with rCAG binder | actives 94% (n = 4,300) | inhibition, % at 3 µM | d(CAG) DNA oligo TO-PRO-1 dye displacement | AID 652068, 2013;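 active = inhibition above its plate's cutoff, the mean test-well inhibition plus 3 SD, cut at about 4.8% in these data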;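 note: 0% = DNA dye mix with DMSO and 100% = 100 µM mitoxantrone; hits displace the dye from DNA and so lower well fluorescence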
DNA CAG DR: inhibitors of DNA CAG/GTC TO-PRO-1 complex, dose response, counter-screen for rCAG RNA repeat binder project, biochemical, fluorescence, TO-PRO-1 dye; shares compounds with rCAG binder; DNA CAG/GTC duplex TO-PRO-1 dye displacement fluorescence; IC50, µM; actives 20% (n = 250); in the data active = IC50 below about 10 µM
Active calls of the source: *; i = inactive; nt = no result shown. An excerpt weighted towards active compounds, which were near 2.7% of everything screened.

SMILES | bovine MsrA act | rCAG binder | MsrA inh | NadD inh | rCAG binder conf | dCAG dye counter | others
C/C(=N\NC(=O)c1ccccc1O)C1C(=O)c2ccccc2C1=O | -6.0 | 71.8* | 3.0 | 2.9 | 64.4* | 17.7*
COc1cc(SC)ccc1C(=O)Nc1cccc(C2OCCCO2)c1 | -3.9 | -1.6 | 0.6 | -7.6 | nt | nt
COc1cc2c(cc1OC)C1CCN3C(=O)CCC3N1CC2 (stereo unspecified) | 1.6 | 0.3 | -0.2 | 0.6 | nt | nt
COc1cccc(NC(=S)N(Cc2ccc(C(=O)O)cc2)Cc2ccc(OC)c(OC)c2)c1 | -15.1 | 12.2 | 1.1 | 3.0 | nt | nt
Cc1ccc(S(=O)(=O)Nc2ccc(Br)cc2/C=N/n2cnnc2)cc1 | -8.9 | 44.8* | 0.1 | 2.2 | 39.5* | 12.5*
Oc1c(Cl)cc(Cl)cc1/C=N/NC(=S)NC1CC2C=CC1C2 (stereo unspecified) | -7.2 | 65.6* | 0.8 | 15.9 | 81.1* | 47.4*
Cc1ccccc1C(=O)N1CCC(C(=O)Nc2sccc2C(N)=O)CC1 | -2.7 | 0.4 | -0.1 | 5.5 | nt | nt
CSc1nc2c(=O)[nH]cnc2s1 | nt | 1.7 | -0.2 | nt | nt | nt
C=CCN1C(=O)C(CC(=O)O)SC1=Nc1ccc(N=Nc2ccccc2)cc1 (stereo unspecified) | -12.2 | 54.6* | 4.2 | 0.5 | 36.8* | 8.8*
CCc1ccc([C@@H]2CC=C(C(=O)O)[C@H](c3ccc(F)cc3)N2S(=O)(=O)c2ccc(C)cc2)cc1 | -2.7 | 80.1* | 0.3 | 5.4 | 62.1* | 24.2*
Cc1ccc(S(=O)(=O)NC(CC(=O)NCC2CCCO2)c2ccccc2)cc1 (stereo unspecified) | -2.2 | -8.4 | -0.1 | 1.4 | nt | nt
COc1ccc(NC(=O)Cn2nnc(-c3ccccc3)c2COc2ccc(C(C)=O)cc2)cn1 | -3.4 | 3.4 | 1.3 | 2.4 | nt | nt
Cc1cc(NC(=S)N(Cc2ccc(Cl)cc2)Cc2ccc(C(=O)O)cc2)ccc1Cl | -1.7 | 69.4* | -0.6 | 17.5 | 82.6* | 46.8*
O=C(Nc1ccccc1C(=O)O)c1ccccc1 | -0.7 | 0.2 | 3.2 | -1.3 | nt | nt
O=C(N/N=C/c1ccccn1)c1sc2ccccc2c1Cl | -5.2 | 7.6 | 4.1 | 4.4 | nt | nt
CCN(CC)S(=O)(=O)c1ccc(C(=O)NCC2CCCCC2)cc1 | -3.9 | 0.2 | -0.7 | -11.1 | nt | nt
CCOc1ccc(/C=C/c2[nH]c(=O)[nH]c(=O)c2[N+](=O)[O-])cc1 | -3.8 | 38.7* | 0.1 | 0.4 | 16.1 | 7.0*
CC(=O)Oc1ccc(/C=N/NC(=O)CCSc2ccccc2)cc1 | -2.4 | -5.8 | -1.3 | -2.9 | nt | nt
COc1ccccc1NC(=O)NCC1(N(C)C)CCCCC1 | 0.0 | -3.0 | -1.5 | 0.4 | nt | nt
CCOC(=O)c1ccc(S(=O)(=O)Nc2nc3cc(S(=O)(=O)NC4=NCCCCC4)ccc3s2)cc1 | 0.1 | 58.8* | 1.5 | 6.5 | 56.1* | 23.0*
COCOc1ccc(/C=C/C(=O)c2c(OCOC)cc(OCOC)c(CC=C(C)C)c2O)cc1OCOC | -12.1 | nt | nt | 4.9 | nt | nt
N#Cc1ccccc1S(=O)(=O)N1CCN(Cc2cc3c(cc2Br)OCCO3)CC1 | -2.9 | 3.9 | 0.5 | -0.5 | nt | nt
O=C1NC2(CCCCC2)C(=O)N1c1cccc(Cl)c1 | -0.5 | 4.1 | -0.6 | -5.6 | nt | nt
CCOc1ccc(NC(=O)/C(C#N)=C/c2cn(CC(=O)O)c3ccccc23)cc1 | -4.3 | 55.7* | 3.0 | -6.0 | 49.7* | 14.9*
Cc1ccc(NC(=O)Nc2cccc(Cl)c2)c(C(=O)O)c1 | -1.9 | 46.6* | -0.5 | -2.6 | 20.9 | 2.9
SMILES | bovine MsrA act | rCAG binder | MsrA inh | NadD inh | rCAG binder conf | dCAG dye counter | others
S=c1[nH]nc(COc2ccccc2)n1/N=C/C(Cl)=C/c1ccccc1 | 1.9 | 51.6* | 1.6 | 6.3 | 72.3* | 34.4* | DNA CAG DR=i
CCCC[C@@H]1C=C(C(=O)O)[C@H](c2ccc3c(c2)OCO3)N1S(=O)(=O)c1ccc(C)cc1 | -9.7 | 45.0* | -1.5 | 6.1 | 39.0* | 11.0*
O=C(NCC1CCCO1)c1cccc(Oc2ccc([N+](=O)[O-])cc2Cl)c1 (stereo unspecified) | -4.7 | -5.2 | -0.1 | -2.8 | nt | nt
Brc1cc2c(cc1COc1ccc(-c3nn[nH]n3)cc1)OCO2 | -8.0 | 35.1* | -0.8 | 2.1 | 25.4 | 6.5*
COc1cccc(CN2CCC2(C)C(=O)Nc2ccc3c(c2)CCN3C(C)=O)c1F (stereo unspecified) | 1.3 | -1.5 | -0.1 | 2.1 | nt | nt
O=C1/C(=C\c2cc(Cl)c(O)c(Cl)c2)SC(=S)N1Cc1ccccc1 | -9.5 | 18.2 | 0.2 | 12.3 | nt | nt
O=C(CSc1cc([N+](=O)[O-])cc(S(=O)(=O)Cc2ccccc2)c1)NC1CC1 | -3.4 | 56.0* | -1.5 | -3.8 | 5.4 | 5.6*
CC1(C(=O)NS(=O)(=O)C2CC2)CCCN(C(=O)c2ccc(F)c(Cl)c2)C1 (stereo unspecified) | -5.4 | 3.3 | -1.9 | -3.3 | nt | nt
O=C(Cc1cccc(C(F)(F)F)c1)NCc1cccc(Cl)c1 | 2.5 | 0.2 | -0.6 | -8.7 | nt | nt
O=C(CCc1c[nH]c2ccccc12)NC(Cc1ccccc1)C(=O)O (stereo unspecified) | -5.0 | 36.0* | 0.1 | -3.6 | 4.1 | 1.1
Cc1cn(-c2cccnc2)c(C)c1CNC[C@H]1O[C@@H](n2cnc3c(N)ncnc32)[C@H](O)[C@@H]1O | -1.4 | 6.7 | 0.9 | 3.2 | nt | nt
CCOc1ccc(N(C)S(=O)(=O)c2cc(-c3cc(C)no3)ccc2OC)cc1 | -2.5 | 2.4 | 0.6 | -11.0 | nt | nt
COc1ccc(C(=O)/C=C(\Nc2ccc(Br)c(C)c2)c2ccc(OC)cc2OC)c(OC)c1 | nt | 8.4 | nt | nt | nt | nt
Cc1ccccc1C(=O)NCCCc1ccccc1 | -1.6 | -1.3 | 0.9 | -1.6 | nt | nt
CCCCC(=O)NC(Nc1nc(C2CC2)cs1)(C(=O)OCC)C(F)(F)F (stereo unspecified) | -3.2 | -8.2 | -0.8 | 1.7 | nt | nt
NC(c1csc(NC(=O)Nc2cccc(Cl)c2)n1)C1CCCCC1 (stereo unspecified) | 1.4 | 47.1* | -0.3 | 10.2 | 31.4 | 5.9*
COc1cc(CCc2ccccc2)c(C(=O)O)c(O)c1C/C=C(/C)CCC=C(C)C | -9.7 | 93.5* | -1.0 | 23.2 | 82.0* | 46.7*
N#CCCN(/N=C/c1cccnc1)C1=NS(=O)(=O)c2ccccc21 | -5.0 | 2.0 | 2.2 | 3.1 | nt | nt
COc1ccc(OCC(=O)Nc2cccc(C(=O)Nc3ccccc3C(=O)O)c2)cc1 | -0.2 | 50.8* | 0.9 | 0.8 | 62.3* | 17.0*

High-throughput results from PubChem BioAssay.
